# Measurements as given in ChEMBL document CHEMBL4513216, “Probing the Open Global Health Chemical Diversity Library for Multistage-Active Starting Points for Next-Generation Antimalarials” (ACS Infect Dis, 2020).
# The whole screen tested about 68,000 compounds, of which about 2,700 (4%) showed an effect of 50% or more. Only a selection was taken, and strong results are over-represented in it overall.
# System: Plasmodium berghei
# Assay: Screen against P. berghei liver stage (PbLuc), transformed with Luciferase, at 2uM
# Format: functional, HepG2
# Settings: tested at 2 uM
row,Structure (SMILES),INHIBITION
1,CC(C)(CO)Nc1cc(-c2cn[nH]c2)ncn1,6.03%
2,O=C(CCn1cccc1)NCc1ccc(CN2CCCCCC2)o1,56.24%
3,O=C(c1cscn1)N1CCC2(CCN(Cc3nccs3)C2)CC1,-14.66%
4,COc1ccsc1C(=O)Nc1cc(CN2CCOCC2)ccc1C,37.63%
5,CCCc1cc(NC2CCc3ncnn3C2)n2ncnc2n1 (stereo not drawn),8.91%
6,CN(Cc1nc(CC2CC2)no1)CC1Cc2ccccc2O1 (stereo not drawn),44.37%
7,OC1(CNc2ccc(F)cc2)CCNCC1,8.5%
8,C/N=C1\c2cc3cc(OC)ccc3n2CCN1Cc1ccccc1,-2.66%
9,Cc1nc(CN2CCN(S(=O)(=O)N3CCCCC3)CC2)oc1C,54.44%
10,CCn1c(=NC(=O)CSCC(=O)Nc2nccs2)sc2ccccc21,-35.96%
11,COCCN(Cc1nccs1)C(=O)c1c(C)cc(C)[nH]c1=O,-1.63%
12,CC(C(=O)N1CCN(Cc2ccc3c(c2)OCO3)CC1)n1ccnc1 (stereo not drawn),17.98%
13,CCCc1cc(=O)[nH]c(-n2nc(C3CC3)cc2N)n1,-67.99%
14,O=C(CCn1ncc2ccccc21)N1CCCC(Cc2cccnc2)C1 (stereo not drawn),20.44%
15,Cc1ccc(NC(=O)N2CC(C(=O)NC(C)C)C3(CCOCC3)C2)cc1 (stereo not drawn),33.65%
16,Cc1cccc(C(C)CNS(=O)(=O)CCCC#N)c1 (stereo not drawn),16.95%
17,CCc1c(C)nc2ccccc2c1N1CCC(NC(C)=O)CC1,50.59%
18,Cn1cc(N2CCC3(CCCN(Cc4ccc(F)cc4)C3)C2=O)cn1 (stereo not drawn),51.26%
19,Cn1nc(-c2cccs2)cc1[C@H]1CN2CC[C@H]1C[C@@H]2CN,34.24%
20,Cc1nc(CN2CCOC3(CCCC3)C2)oc1C,20.49%
21,CC1COCCN1Cc1nc(-c2ccc(F)cc2)no1 (stereo not drawn),-24.5%
22,Nc1nnc(SCc2cc(=O)n3c4c(sc3n2)CCCC4)[nH]1,-0.04%
23,Cn1cc(N2C(=O)CC[C@@H]3[C@H]2CCN3CCc2ccccc2)cn1,-18.2%
24,CSC(C)(C)CNC(=O)NCc1cccc(-n2cncn2)c1,54.29%
25,C=C(C)CNC(=O)C1CCC(=O)N(C2CCCC2)C1 (stereo not drawn),2.52%
26,COc1ccc(Cl)cc1-n1nc(C2CCCC2)nc1Cn1cnnn1,31.51%
27,O=C(c1ccno1)N1CCCC(c2ncncc2-c2ccncc2)C1 (stereo not drawn),6.13%

row,Structure (SMILES),INHIBITION
1,Cn1cc(C(O)CNC(=O)c2cc(Br)ccc2Cl)cn1 (stereo not drawn),20.29%
2,Cc1cnc(N2CCC3(CC2)CN(c2ccsc2)C(=O)CO3)nc1,-38.48%
3,COc1ccc(-c2nc(C3CCNCC3)cc3c2ncn3C)cc1,-0.45%
4,CC(=O)c1ccc(-c2cnn(CC(=O)Nc3cc(C)nn3C)c2)nc1,36.09%
5,CCc1ccc(-c2cn3c(C(=O)NCC(C)C(=O)NC)csc3n2)cc1 (stereo not drawn),8.54%
6,COc1ccc(C2=CCN(C(=O)C3CCCN(C(N)=O)C3)CC2)cc1 (stereo not drawn),-11.91%
7,Cc1cc(C(=O)NCCN2CCCCCC2)nn1C(C)(C)C,-5.98%
8,CCOCCCNc1ncc(-c2cccc(F)c2)c(-c2nccn2C)n1,55.72%
9,Cc1cncc(C(=O)N2CCC3(CCCN(c4nncs4)C3)C2)c1 (stereo not drawn),-39.92%
10,CCOc1ccc(CC(=O)Nc2cnccc2SCCCO)cc1,-15.31%
11,CC(C)c1nn(C)c(N(C)C)c1CNCc1ccc2c(c1)OCO2,-41.21%
12,C=C(C)COc1cccc(CN(C)C(C)c2ccncn2)c1 (stereo not drawn),53.17%
13,CN(C)S(=O)(=O)c1ccc(-c2nc(C#N)c(NC(C)(C)C)o2)o1,1.3%
14,O=S(=O)(c1ccccc1)N1C[C@@H]2COC[C@]2(CN2CCOCC2)C1,29.19%
15,Cc1noc(C)c1CN1CC[C@H]2OCC[C@@H](C(=O)N3CCCO3)[C@H]2C1,59.08%
16,CCCc1cc(C(=O)N(C)Cc2ccc(OC)c3ncccc23)n(C)n1,58.56%
17,CC(C)CNc1nnc(SC(C(=O)NCc2cccnc2)C(C)C)s1 (stereo not drawn),-16.56%
18,Cc1nn(-c2ccccc2)c(C)c1CC(=O)NC1CC(=O)N(C)C1 (stereo not drawn),59.03%
19,CC(C)(C)OCC1CN(Cc2cccs2)S(=O)(=O)c2cnccc2O1 (stereo not drawn),35.6%
20,CN(C)c1cc(C(=O)N2CCCN(Cc3cscn3)CC2)ccn1,51.21%
21,CN(Cc1ccccc1F)C(=O)CS(=O)(=O)Cc1ccc(Cl)c(Cl)c1,-10.5%
22,O=C(c1cnccn1)N1CCOC2(CCN(Cc3ccsc3)CC2)C1,-3.36%
23,Cc1occc(=O)c1OCc1noc(C(=O)NC(C)C)n1,2.06%
24,O=C(c1ccsc1)N1CCN2C[C@H](OCc3ccccn3)C[C@H]2C1,53.08%
25,Cc1noc(C)c1CNCC1COCc2c(-c3ccsc3)nnn2C1 (stereo not drawn),7.68%
26,Cc1cnc(CN2CCCC(c3cc(C)[nH]n3)C2)cn1 (stereo not drawn),43%
